Hedgehog inh: Hedgehog pathway signaling inhibitors, primary screen, luminescence, Shh-LIGHT2 cells, Gli-luciferase. actives 2.1% (n = 22,000). inhibition, % (no concentration beside the values). Shh-LIGHT2 Gli-luciferase reporter, 30 h;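 active = mean inhibition across valid replicates above about 65%, limit read from the data; inconclusive = mean under the limit, yet half or more replicates past it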;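 also: pathway switched on by Shh-conditioned medium diluted 1 in 25 in low serum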
YB-1 expr inh: inhibitors of YB-1 gene expression, primary screen, cell-based, fluorescence | U2OS, qRT-PCR YB-1 vs CDIP delta delta Cp, 16 h; active compounds read high; zero = DMSO, each unit about twofold | delta delta Cp (YB-1 minus CDIP) (no concentration beside the values) | AID 434959, 2010 | actives 0.37% (n = 30,000);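 active = delta delta Cp rounded down to an integer at or above 3, about 3 SD of DMSO wells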;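 also: higher means less YB-1 transcript or more CDIP transcript relative to DMSO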
MITF inhib: inhibitors of MITF, primary screen, MITF inhibitor project, cell-based, luminescence. TRPM1 promoter luciferase, 24 h. inhibition, % (no concentration beside the values). actives 0.28% (n = 37,000). AID 2240, 2010; in the data active = inhibition above about 85%; inconclusive = no clear call, values can overlap the other calls; inactive = below about 68%;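 also: human melanocyte line stably carrying TRPM1 promoter luciferase reporter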
PD-1 reverse act: activators reversing PD-1 mediated T-cell inhibition, primary screen, luminescence, primary human CD4 T cells, PD-L1 beads. CellTiter-Glo 96 h. activation, % (test concentration not listed). 29,000 tested, under 10 active; call rule not given here;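 also: 0% = median vehicle wells and 100% = positive control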
NOMO-1 viab: NOMO-1 AML cell viability reduction, primary screen, STK33 inhibitor project, CellTiter-Glo luminescence | NOMO-1 AML viability, 72 h | inhibition, % (no concentration beside the values) | actives 7.5% (n = 37,000) | AID 2330, 2010; in the data active = inhibition above about 80%; inconclusive = no clear call, values can overlap the other calls
An asterisk follows results filed as active; ? = inconclusive; · = not tested or not shown. A selection: hits, their analogues and other compounds. The true share with any hit is near 7.4%.

SMILES | Hedgehog inh | YB-1 expr inh | MITF inhib | PD-1 reverse act | NOMO-1 viab
C[C@@H]1CN([C@@H](C)CO)C(=O)c2cc(NC(=O)Nc3ccc(C(F)(F)F)cc3)ccc2O[C@H]1CN(C)Cc1ccc(Oc2ccccc2)cc1 | 23 | -0.29 | 60 | -7 | 118*
C[C@H]1CN([C@@H](C)CO)C(=O)c2cc(NC(=O)Nc3ccc(F)cc3)ccc2O[C@H]1CN(C)Cc1ccc(Cl)c(Cl)c1 | · | 0.97 | 5 | 1 | 99*
C[C@H]1CN([C@@H](C)CO)C(=O)Cc2cc(NS(=O)(=O)c3ccccc3)ccc2O[C@@H]1CN(C)Cc1ccccc1 | 23 | 0.12 | -2 | 1 | 31
COc1ccc(S(=O)(=O)Nc2ccc3c(c2)C(=O)N([C@@H](C)CO)C[C@@H](C)[C@H](CN(C)Cc2ccc(C(F)(F)F)cc2)O3)cc1 | -5 | 0.82 | 15 | 1 | 113*
O=c1cc(-c2ccccc2)n(-c2ccccc2)cn1 | -70 | -0.38 | -19 | -5 | 101*
CCOc1ccccc1NC(=O)CSc1ncnc2sc(C)c(C)c12 | · | · | 45 | -3 | -3
C[C@@H]1CN([C@H](C)CO)C(=O)Cc2cc(NC(=O)Cc3cn(C)c4ccccc34)ccc2O[C@@H]1CN(C)C(=O)Nc1ccc(C(F)(F)F)cc1 | · | 0.2 | 29 | -1 | 6
COC(=O)c1c(C)ncc2c1COC(C)OC2 (configuration not stated) | -1 | 0.47 | 25 | 0 | -12
C[C@H](CO)N1C[C@H](C)[C@H](CN(C)Cc2ccc(-c3ccccc3)cc2)Oc2c(NC(=O)C3CC3)cccc2C1=O | 16 | 0.034 | -5 | -6 | 50
C[C@H]1CN([C@@H](C)CO)C(=O)Cc2cc(NC(=O)NC3CCCCC3)ccc2O[C@@H]1CN(C)Cc1ccccc1 | -14 | -0.55 | -3 | 2 | 27
C[C@@H]1CN([C@H](C)CO)C(=O)Cc2cc(NS(=O)(=O)c3ccc(F)cc3)ccc2O[C@@H]1CN(C)Cc1ccccc1 | 11 | -0.22 | 9 | 0 | 13
C=C1C(C2(C)C=CC(=O)C(C)(C)C2CC(=O)OC)CC[C@@]2(C)[C@H](c3ccoc3)OC(=O)C3OC132 (some centres not stated) | ? | 0.62 | 66 | · | 110*
FC(F)(F)c1cccc(NC(=S)Nc2cccnc2N2CCC(C(F)(F)F)CC2)c1 | -2 | 0.039 | 19 | -3 | ?
Cc1cccc(-n2c(SCC(=O)Nc3ccc(C)cc3Br)nnc2-c2ccncc2)c1 | · | · | 6 | -1 | 11
CCOC(=O)c1ccc(NC(=O)CSc2nc3cc4ccccc4cc3[nH]2)cc1 | · | · | -9 | -6 | 111*
CCn1c(SCC(=O)c2ccc(OC)cc2)nnc1-c1cc2cccc(OC)c2o1 | · | · | 27 | -6 | 12
N#Cc1c(N)[nH]c(=S)c(C(N)=O)c1-c1cccc(Br)c1 | 106* | -0.27 | 5 | -66 | ?
C[C@@H]1CN([C@@H](C)CO)C(=O)Cc2cc(NC(=O)Nc3ccc(C(F)(F)F)cc3)ccc2O[C@@H]1CN(C)S(=O)(=O)c1ccc(F)cc1 | 12 | 0.09 | 17 | -1 | 100*
COc1ccc(C(=O)C(C)Oc2ccc(NC(=O)c3cccc(OC)c3)cc2)cc1 (configuration not stated) | · | · | 45 | -5 | 125*
C[C@@H]1CN([C@H](C)CO)C(=O)c2cccc(NC(=O)c3nc4ccccc4s3)c2O[C@H]1CN(C)Cc1ccc2c(c1)OCO2 | -18 | -0.13 | 41 | -5 | 98*
C[C@@H]1CN([C@@H](C)CO)C(=O)c2cc(NC(=O)NC3CCCCC3)ccc2O[C@H]1CN(C)Cc1ccc(-c2ccccc2)cc1 | 2 | -0.2 | -6 | -1 | 100*
C[C@H]1CN([C@@H](C)CO)C(=O)c2cccc(NC(=O)C3CCCCC3)c2O[C@@H]1CN(C)Cc1ccc(C(F)(F)F)cc1 | -40 | 0.023 | -13 | 1 | 91*
C[C@@H]1CCCCO[C@@H](CN(C)CC2CCCCC2)[C@@H](C)CN([C@H](C)CO)C(=O)c2cc(NC(=O)Nc3ccc(C(F)(F)F)cc3)ccc2O1 | · | -0.28 | -11 | -4 | 117*
O=C(O)c1cc(C23CC4CC(CC(C4)C2)C3)ccc1O | 12 | -0.28 | -8 | 4 | 15
C[C@H](CO)N1C[C@H](C)[C@H](CN(C)S(=O)(=O)c2ccccc2)Oc2ccc(NC(=O)Nc3ccc4c(c3)OCO4)cc2CC1=O | -4 | -0.055 | 17 | 0 | 126*

From PubChem BioAssay
